Test results reported in PubChem BioAssay AID492950 (Southern Research Specialized Biocontainment Screening …, 2010).
Measured potencies and affinities stand elsewhere. Activity calls are given as the source filed them. No rule for the calls is given here.

experiment: viability loss in mammalian cells – cytotoxicity control, dose response (AID 492950); conditions: mammalian cell viability, cytotoxicity counter-screen; series mostly up to 40 µM; viability: at the top concentration

Row | SMILES | viability
1 | O=C(Cc1cc(=O)[nH][nH]1)N/N=C/c1cccc2ccccc12 | 96% (inactive)
2 | COc1ccc(/C=C2/C(=O)N(c3ccccc3)N=C2C)cc1OC | 98.5% (inactive)
3 | C/C(=N\NC(=O)Cc1cc(=O)[nH][nH]1)c1cccc([N+](=O)[O-])c1 | 91.2% (inactive)
4 | Cn1c(O)c(C2=NN(C(=O)CCl)C(c3ccccc3)C2)c(=O)n(C)c1=O (stereo not given) | 90.6% (inactive)
5 | C/C(=N/NC(=O)Cc1cc(=O)[nH][nH]1)c1ccc([N+](=O)[O-])cc1 | 93% (inactive)
6 | CCCc1[nH]nc2c1C(c1ccoc1)C(C#N)=C(N)O2 (stereo not given) | 86.2% (inactive)
7 | O=C(Cc1cc(=O)[nH][nH]1)N/N=C/C(Cl)=C/c1ccccc1 | 99.4% (inactive)
8 | O=C(Cc1cc(=O)[nH][nH]1)N/N=C/C=C/c1ccccc1 | 98.9% (inactive)
9 | CCCCc1ccc(NC(=O)CSCc2cc(=O)[nH][nH]2)cc1 | 99.3% (inactive)
10 | Cc1ccsc1/C=N/NC(=O)Cc1cc(=O)[nH][nH]1 | 90.7% (inactive)
11 | O=C1NC2=C(CCc3ccccc32)C(c2ccccc2)N1 (stereo not given) | 94.9% (inactive)
12 | CCOc1cc(C2C(C#N)=C(N)Oc3n[nH]c(-c4ccccc4)c32)ccc1O (stereo not given) | 92.9% (inactive)
13 | Cc1[nH]n(-c2ccccc2)c(=O)c1C(c1cccc([N+](=O)[O-])c1)c1c(C)[nH]n(-c2ccccc2)c1=O | 89.2% (inactive)
14 | N#CC1=C(N)Oc2n[nH]c(-c3cccs3)c2C1c1ccccc1C(=O)O (stereo not given) | 93.2% (inactive)
15 | Cc1nc2ccccc2c2c1C(=O)N(C)C2=O | 104% (inactive)
16 | CCOC(=O)C/C(C)=N/NC(=O)COc1ccccc1C | 89.7% (inactive)
17 | CCCCCCOC(=O)c1ccc(OC(=O)c2cccnc2)cc1 | 95.7% (inactive)
18 | C/C(=N\NC(=O)c1ccncc1)c1cc2ccccc2oc1=O | 92.7% (inactive)
19 | CCCc1c(-c2ccc(O)cc2)nn(-c2ccc(O)cc2)c1-c1ccc(O)cc1 | 74.2% (inactive)
20 | CCOc1ccccc1C1C(C#N)=C(N)Nc2onc(-c3ccccc3)c21 (stereo not given) | 75.6% (inactive)
21 | COC(=O)C(C#N)C(c1cccnc1)c1c(C)[nH][nH]c1=O (stereo not given) | 82.6% (inactive)
22 | Fc1ccc(Oc2nc(-c3ccccc3)nnc2C(F)(F)F)cc1 | 96% (inactive)
23 | O=C(Cc1cc(=O)[nH][nH]1)N/N=C/c1ccccc1Cl | 95.8% (inactive)
24 | Cc1cc(-c2[nH]nc3c2C(c2ccc(Cl)cc2)C(C#N)=C(N)O3)c(C)s1 (stereo not given) | 91.7% (inactive)
25 | Cc1ccc(SCC2=NNC(=O)C2)cc1 | 92.7% (inactive)
26 | Cc1ccc(-c2[nH]nc3c2C(c2ccc(OC(=O)N4CCOCC4)cc2)C(C#N)=C(N)O3)cc1 (stereo not given) | 99.1% (inactive)
27 | N#CC1=C(N)Oc2n[nH]c(-c3cccs3)c2C1c1cccs1 (stereo not given) | 82.8% (inactive)
28 | CCOc1ccc(-c2[nH]nc3c2C(c2ccc(O)cc2)C(C#N)=C(N)O3)cc1 (stereo not given) | 96.8% (inactive)
29 | CC(=O)N1CCC2(CC1)C(C#N)=C(N)Oc1n[nH]c(CSc3ccc(C)cc3)c12 | 97.3% (inactive)
30 | O=c1cc(-c2ccc(Cl)c(Cl)c2)[nH][nH]1 | 95.7% (inactive)
